The campaign covered roughly 370,000 compounds. About 3,000 (0.81%) were called active.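 How the source made its calls: active means activity above about 14% (limit read from the data; passing the limit was not always enough); inactive means the rest.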 The full list was thinned out, with actives kept by preference.

Nuclear receptor subfamily 1 group D member 1 (Homo sapiens), sequence (P20393 whole entry, looked up): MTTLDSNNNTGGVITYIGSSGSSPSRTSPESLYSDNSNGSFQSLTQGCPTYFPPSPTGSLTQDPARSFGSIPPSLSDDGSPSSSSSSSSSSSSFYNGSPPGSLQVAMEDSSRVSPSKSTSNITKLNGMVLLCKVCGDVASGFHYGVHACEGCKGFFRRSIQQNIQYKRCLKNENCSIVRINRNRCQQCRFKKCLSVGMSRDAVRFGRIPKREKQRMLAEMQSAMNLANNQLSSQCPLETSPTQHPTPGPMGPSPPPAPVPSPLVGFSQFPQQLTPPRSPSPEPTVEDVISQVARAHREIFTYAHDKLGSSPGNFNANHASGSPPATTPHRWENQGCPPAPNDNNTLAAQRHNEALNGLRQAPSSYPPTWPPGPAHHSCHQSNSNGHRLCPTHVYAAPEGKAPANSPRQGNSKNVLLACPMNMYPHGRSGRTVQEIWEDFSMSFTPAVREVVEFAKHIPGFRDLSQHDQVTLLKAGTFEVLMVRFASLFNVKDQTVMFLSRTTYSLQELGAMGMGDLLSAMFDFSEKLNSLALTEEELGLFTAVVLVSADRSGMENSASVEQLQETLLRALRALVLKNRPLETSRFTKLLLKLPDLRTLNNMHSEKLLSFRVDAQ

The experiment has as its target Nuclear receptor subfamily 1 group D member 1 (Homo sapiens) (UniProt P20393). Kind of experiment: Rev-erbα–DNA interaction modulation – biochemical, FITC-DNA, fluorescence polarization, uHTS, primary screen (AID 1259318).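 Further: 0% = DMSO wells with 35 nM protein and 100% = DMSO wells with 750 nM protein.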 The settings on record: Rev-erbα–FITC-DNA binding, 90 min, at 10 µM, stronger effect = higher value. In general terms: Fluorescence polarisation rises when a labelled molecule tumbles more slowly, as on binding a larger partner.
For `O=C(COc1ncnc2c(Cl)cc(Cl)cc12)N1CCN(S(=O)(=O)c2ccccc2)CC1`, the activity was 25.2% (active). The result for `CN(C)S(=O)(=O)c1ccc(N2CCCC2)c(C(=O)NCc2ccccc2)c1` reads 5% (inactive); that for `CCOC(=O)c1c(C)oc2cc(Br)c(OCC(N)=O)cc12`, 27.8% (active); that for `N#C/C(C(=O)N1CCOCC1)=C1/SC(Cc2ccc(F)cc2)C(=O)N1c1ccccc1` (stereo not drawn), 5.35% (inactive). In the case of `CCCCCCCCCc1ccc(OCCOCCOCCOCCOCCOCCOCCOCCOCCO)cc1` it was 2.2% (inactive); in that of `Cc1ccc(S(=O)(=O)c2c[nH]c3ccc(C)cc3c2=O)cc1`, 4.77% (inactive). The result for `CC(=O)NCc1ccc(S(=O)(=O)NC2CCN(Cc3ccccc3)CC2)cc1` reads -1.17% (inactive). Turning to `O=C(COc1ccc2ccccc2c1)N1CCN(C(=O)c2cccs2)CC1`, the activity was 7.29% (inactive). For the compound `CCOC(=O)c1ccc(NC(=O)c2c(N)n(C)c(=O)[nH]c2=O)cc1`, the activity was 2.83% (inactive). The result for `Cc1cc(NC(=O)CSc2nc(C(C)C)nc3sc4c(c23)CCC(C)C4)no1` (stereo not drawn) reads 58.2% (active). Take `CC1CCCC(NC(=O)CSc2nccn2C)C1C` (stereo not drawn): the activity was -3.46% (inactive). On to `CCCN(CCC)CCCNC(=O)CNC(=O)c1nn(-c2ccc(OC)cc2)c(=O)c2ccccc12`, for which the activity was 2.42% (inactive).

Take `COCCSc1nnc(NC(=O)c2cc(OC)c(OC)cc2[N+](=O)[O-])s1`: the activity was 7.5% (inactive). In the case of `Cc1cc(=O)oc(C)c1C(=O)N1CCCCC1` it was 20.1% (active).

For `CCN(CC)S(=O)(=O)c1ccc(C(=O)N2CCN(C3=NS(=O)(=O)c4ccccc43)CC2)cc1`, the activity is -1.88% (inactive). In the case of `CCCc1nnc(NC(=O)CCC(=O)N2CCN(S(=O)(=O)c3ccc(OC)cc3)CC2)s1` it was -2.83% (inactive); in that of `Cc1[nH]c2ccccc2c1C(=O)c1cc([C@H](NC(=O)OC(C)(C)C)C(C)C)sc1N`, 8.9% (inactive). Regarding `CCCn1c(N)c(C(=O)CSc2nc3ccccc3c(=O)n2-c2ccc(OC)cc2)c(=O)[nH]c1=O`, the activity is -7.88% (inactive). In the case of `Cc1ccc(CS(=O)(=O)CCC(=O)NCc2ccc(F)cc2)cc1` it was -2.15% (inactive). In the case of `C=CCn1c(=NC(=O)c2cccs2)sc2cc(NC(C)=O)ccc21` it was 31.9% (active); in that of `COc1ccc(C)cc1NC(=O)NCCCCc1ccccc1`, -4.58% (inactive). For `CN(C)S(=O)(=O)c1ccc(N2CCCC2)c(C(=O)Nc2ccc(Br)cc2F)c1`, the activity is 23.1% (active). Consider `CCN(CCCNC(=O)c1ccc2c(c1)NC(=O)CN2C)c1cccc(C)c1`, for which the activity was -3.82% (inactive). Turning to `O=C(CSc1nnc(-c2cccc(Cl)c2)n1Cc1ccco1)Nc1ccc(OCc2ccccc2)cc1`, the activity is 4.77% (inactive). In the case of `NC(=O)c1ncn([C@@H]2O[C@H](C(=O)O)[C@@H](O)[C@H]2O)n1` it was -0.1% (inactive). For `CC(C)CC(=O)N1CCN(Cc2ccccc2Br)CC1`, the activity was 1.77% (inactive).

As for `CCOC(=O)N1CCN(c2cc(C)c([N+](=O)[O-])cc2F)CC1`, the activity was -1.95% (inactive).

Consider `COc1ccccc1NC(=O)COc1ccc(C(=O)OCC(=O)N(C(C)C)C(C)C)cc1OC`, for which the activity was 0.89% (inactive).

On to `CCC1Nc2ncnc(N3CCN(c4ccccc4)CC3)c2N(Cc2ccc(Cl)cc2)C1=O` (stereo not drawn), for which the activity was -0.29% (inactive). In the case of `O=C(CN1CCN(S(=O)(=O)c2ccc(F)cc2)CC1)NC1CC1` it was 6.03% (inactive); in that of `CC(C)CC(=O)Nc1cc(C(F)(F)F)ccc1N1CCOCC1`, -4.25% (inactive); in that of `O=C(O)CCCCC(=O)O`, -0.86% (inactive). In the case of `CCNC(=O)C1(C)CCCN(C(=O)c2c(C)noc2C)C1` (stereo not drawn), the activity is -9.88% (inactive). In the case of `CCOc1cc(-c2noc(CCC(=O)N3CCOCC3)n2)ccc1OC` it was -5.84% (inactive). In the case of `Cn1cnc([N+](=O)[O-])c1Sc1n[nH]c(N)n1` it was -0.66% (inactive); in that of `CC1CC2C3CCC4=CC(=O)C=C[C@]4(C)[C@@]3(F)[C@@H](O)C[C@]2(C)[C@@]1(O)C(=O)CO` (stereo partly drawn), 0.08% (inactive); in that of `Cn1c(-c2sccc2OCc2cccc(C(F)(F)F)c2)n[nH]c1=S`, -0.5% (inactive).

For the compound `CCC(C)[C@H]1COCCS(=O)(=O)N1Cc1ccc(C)cc1` (stereo partly drawn), the activity was -5% (inactive). For `Cc1cc(C(F)(F)F)nc(SCC(=O)Nc2nccs2)n1`, the activity is -6.74% (inactive). Consider `C=CCN1[C@H](CC(C)C)COc2cccc(N3CCCC3)c2S1(=O)=O`, for which the activity was 5.72% (inactive). For the compound `COc1cc(OC)cc(C(=O)NCCSCc2ccc(Cl)cc2)c1`, the activity was -1.8% (inactive). As for `COCCCNc1nc2c(-c3cccc(C)c3)nnn2c2ccc(Cl)cc12`, the activity was 52.9% (active).

Take `COc1ccc(-c2nnc(SCC(=O)c3ccc4c(c3)OCCO4)o2)cc1`: the activity was 39.7% (active). With `O=c1cc(N2CCCCC2)c(-c2ccccc2)nn1Cc1cccc(F)c1`, the activity was 30.7% (active). The result for `CCOC(=O)N1CCN(C(=O)COCc2cc(-c3ccc4c(c3)OCO4)on2)CC1` reads 2.06% (inactive); that for `COc1ccccc1OCCNCC(O)COc1cccc2[nH]c3ccccc3c12` (stereo not drawn), 0.09% (inactive). In the case of `CSc1ccccc1NC(=O)CN(C)CC(=O)Nc1cccc(Br)c1`, the activity is -5.77% (inactive). The result for `NC(N)=Nc1nc2ccc(Br)cc2c(=O)[nH]1` reads 20.6% (active). Turning to `CC1CCCC(C)N1C(=O)COC(=O)COc1ccccc1C#N` (stereo not drawn), the activity is 8.28% (inactive). For `Cc1nonc1NC(=O)CSc1nc2ccccc2cc1C#N`, the activity is 39.8% (active). The result for `COc1ccc(-n2c(SCC(=O)Nc3ccc(C)c(Cl)c3)nc3ccccc3c2=O)cc1` reads -4.51% (inactive). The result for `CSc1ccccc1C(=O)OCC(=O)N1CCN(C(C)=O)CC1` reads -6.48% (inactive). In the case of `O=C(c1cccs1)N1CCCC(c2nc(-c3ccc(F)cc3)no2)C1` (stereo not drawn) it was 1.09% (inactive); in that of `COc1ccc(-c2ccc3nnc(SCC(=O)Nc4ccc(NC(C)=O)cc4)n3n2)cc1`, -7.04% (inactive); in that of `CCOC(=O)CNc1nc2ccccc2n2c(C)nnc12`, 2.94% (inactive). On to `Cc1ccc(NC(=O)CSc2sc3c(O)cc(=O)[nH]c3c2C#N)cc1C`, for which the activity is -17.5% (inactive). On to `COC(=O)c1sc(NC(=O)c2ccc(OC)cc2OC)nc1C`, for which the activity was 28.7% (active). As for `CSc1ccc(-c2c(C#N)c(N)nc3c2c(C)nn3-c2ccccc2)cc1`, the activity is 59.1% (active). The result for `CCN1C(=O)/C(=C\N2CCOCC2)SC1=S` reads 2.02% (inactive).

Regarding `COc1ccc(S(=O)(=O)N2CCSCC2)cc1`, the activity was -4.2% (inactive).

Regarding `CCC(=O)O[C@]1(C(=O)CCl)[C@@H](C)CC2C3CCC4=CC(=O)C=C[C@]4(C)[C@@]3(F)[C@@H](O)C[C@@]21C` (stereo partly drawn), the activity was 0.94% (inactive). The result for `Cc1cc(C#N)c(SCC(N)=O)nc1-c1ccc(F)cc1` reads -0.55% (inactive); that for `CCCCCC(=O)Nc1ccc(-c2cn3cccnc3n2)cc1`, -0.67% (inactive); that for `O=C(c1cccc(Br)c1)N1CCN(C2=NS(=O)(=O)c3ccccc32)CC1`, 1% (inactive).

In the case of `COCCCNC(=O)Cn1cc(/C=C(\C#N)C(=O)N2CCN(c3ccccc3)CC2)c2ccccc21`, the activity is 1.28% (inactive). The result for `O=C(COC(=O)Cn1cnc2ccccc21)Nc1cccc2c1C(=O)c1ccccc1C2=O` reads -19.3% (inactive); that for `CCOC(=O)CSc1nc2ccc(C)cc2n2cnnc12`, 1.03% (inactive).

On to `CCOc1ccc(-c2nnc3ccc(SC)nn23)cc1`, for which the activity is 48.8% (active). The result for `CCOC(=O)C1CCN(C(=O)CN2C(=O)NC(C)(c3ccc4cc(OC)ccc4c3)C2=O)CC1` (stereo not drawn) reads -4.48% (inactive).

With `Fc1ccc(-c2ccc(-c3nn4c(-c5ccco5)nnc4s3)o2)cc1`, the activity is -8.14% (inactive).

With `C=CCN1C(=O)[C@@H](CC(=O)NCC2CCCCC2)[C@]2(C(=O)OC)CCCCC=C12`, the activity is 8.08% (inactive).

For the compound `CC(=O)c1c(C)n([O-])c2ccccc2[n+]1=O`, the activity is 4.5% (inactive). The result for `COc1ccc(-c2nnc3ccc(SCc4ccccc4)nn23)cc1` reads 25.6% (active). With `CC(C)NC(=O)COCc1cc(-c2ccc3c(c2)OCO3)on1`, the activity was 3.84% (inactive). The result for `O=C(CSc1ccc(-c2ccc(F)cc2)nn1)Nc1ccc2c(c1)OCCO2` reads -5.86% (inactive). The result for `Cn1c(N)cc(-c2ccc(F)cc2)c(C#N)c1=O` reads -1.46% (inactive); that for `C=CCOc1cccc(CNn2cn[nH]c2=S)c1`, -6% (inactive). The result for `Cc1ccc(C(=O)NC(C)C(c2cccs2)N2CCOCC2)cc1C` (stereo not drawn) reads -7% (inactive); that for `CCCCN(C)Cc1c(C)[nH]c2ccc(Cl)cc2c1=O`, 3.27% (inactive); that for `Cc1ccc(N(C(=O)Cc2cccs2)C2C=CS(=O)(=O)C2)cc1Cl` (stereo not drawn), 8.02% (inactive). Consider `COc1ccc(-c2csc3ncnc(Oc4ccc5c(C)cc(=O)oc5c4)c23)cc1`, for which the activity was 3.46% (inactive).

For `CC(C)(C)c1ccc(S(=O)(=O)N2CCN(C(=O)c3ccc4c(c3)C(=O)N(Cc3ccncc3)C4=O)CC2)cc1`, the activity was -6.31% (inactive). `Cc1nc2c(c(C)nn2-c2ccccc2)c(C)c1C`: the activity was 9.78% (inactive).

Values taken from PubChem BioAssay AID1259318 (Sanford-Burnham Center for Chemical Genomics, 2017).
